Measurements from PubChem BioAssay (NCI).
About 83,000 compounds went through this panel and 20% of them were active in at least one assay; those are over-represented in the sample as a whole.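 Treatment: one concentration, 48 hours, 96-well format. Scoring: percent growth, with anything below 10 considered active.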 The source made the active and inactive calls.

Legend:
Assay in all cases: NCI-60 one-dose screen, 48 h (100 = growth as untreated, 0 = no growth, -100 = all killed)
Details in all cases: 10 µM unless noted
HCT-15 colon = tested on: HCT-15 colon
HT29 colon = tested on: HT29 colon
SNB-75 CNS = tested on: SNB-75 CNS
SNB-19 CNS = tested on: SNB-19 CNS
PC-3 prostate = tested on: PC-3 prostate
UACC-62 melanoma = tested on: UACC-62 melanoma
LOX IMVI melanoma = tested on: LOX IMVI melanoma
SK-MEL-28 melanoma = tested on: SK-MEL-28 melanoma
SK-MEL-5 melanoma = tested on: SK-MEL-5 melanoma

Measured: growth

CSc1nc(NCc2ccccc2)c(C#N)c(-c2cccc([N+](=O)[O-])c2)n1
inactive: HCT-15 colon 95.9% | HT29 colon 103% | SNB-75 CNS 68.2% | SNB-19 CNS 94.9% | PC-3 prostate 94.5% | UACC-62 melanoma 79% | LOX IMVI melanoma 92.1% | SK-MEL-28 melanoma 102%

COc1ccc(-c2n[nH]nc2-c2csc3ccccc23)cc1OC
active: HT29 colon 8.59% | SNB-75 CNS 1.72%
inactive: HCT-15 colon 16.4% | SNB-19 CNS 30.4% | PC-3 prostate 27.8% | UACC-62 melanoma 27.7% | LOX IMVI melanoma 24.2% | SK-MEL-28 melanoma 50.2%

COc1cccc(-c2nn(C(C)(C)C)cc2-c2ccnc(NCCCNS(=O)(=O)c3ccc(C)cc3)c2)c1
inactive: HCT-15 colon 107% | HT29 colon 105% | SNB-75 CNS 69.8% | SNB-19 CNS 102% | PC-3 prostate 102% | SK-MEL-5 melanoma 100% | UACC-62 melanoma 107% | LOX IMVI melanoma 99.5% | SK-MEL-28 melanoma 112%

CSc1nc(Nc2cccc(NC(=O)CCl)c2)c(C#N)c(-c2cccc([N+](=O)[O-])c2)n1
inactive: HCT-15 colon 17.5% | HT29 colon 17.7% | SNB-75 CNS 30.5% | SNB-19 CNS 83.5% | PC-3 prostate 30.5% | SK-MEL-5 melanoma 34.3% | UACC-62 melanoma 41% | SK-MEL-28 melanoma 102%
active: LOX IMVI melanoma -69.2%

O=C(N=Nc1c(O)[nH]c2ccc(Br)cc12)c1cc(-c2ccccc2)on1
inactive: HCT-15 colon 103% | HT29 colon 97% | SNB-75 CNS 58.4% | SNB-19 CNS 102% | PC-3 prostate 100% | SK-MEL-5 melanoma 99.9% | UACC-62 melanoma 103% | LOX IMVI melanoma 94.8% | SK-MEL-28 melanoma 106%

COc1cc(/C=C/c2cc(O)c3cc(C(C)=O)c(=O)oc3c2)cc2c1O[C@]1(C)CC[C@@H](O)C(C)(C)[C@H]1C2
active: SNB-75 CNS -8.02% | SK-MEL-5 melanoma -96.8% | UACC-62 melanoma -11.7% | SK-MEL-28 melanoma -0.116%
inactive: HCT-15 colon 14.4% | HT29 colon 60.5% | SNB-19 CNS 48.1% | PC-3 prostate 27.4% | LOX IMVI melanoma 18.8%

COc1ccc(-c2cc(NC(=O)Nc3ccc4ncsc4c3)no2)cc1
inactive: HCT-15 colon 96.5% | HT29 colon 97.2% | SNB-75 CNS 60.2% | SNB-19 CNS 92.9% | PC-3 prostate 92.6% | SK-MEL-5 melanoma 99.5% | UACC-62 melanoma 95.9% | LOX IMVI melanoma 102% | SK-MEL-28 melanoma 108%

N#Cc1c(-c2ccc(Cl)cc2)nc(N=Nc2c(O)[nH]c3ccc(Cl)cc23)nc1N1CCOCC1
inactive: HCT-15 colon 100% | HT29 colon 107% | SNB-75 CNS 68.7% | SNB-19 CNS 101% | PC-3 prostate 99.2% | SK-MEL-5 melanoma 97.3% | UACC-62 melanoma 93.7% | LOX IMVI melanoma 83.2% | SK-MEL-28 melanoma 101%

Cc1cc(NS(=O)(=O)c2ccc(-c3cnc(C4CC4)o3)cc2)ccc1Cl
active: HT29 colon -17.1% | SNB-75 CNS -0.004%
inactive: HCT-15 colon 17% | SNB-19 CNS 44.3% | PC-3 prostate 24.7% | SK-MEL-5 melanoma 24.8% | UACC-62 melanoma 26.4% | LOX IMVI melanoma 46.5% | SK-MEL-28 melanoma 50.5%

CON1C(=O)CC[C@]2(C)[C@H]3CC[C@@H]4C([C@@]5(C)CCC(=O)O5)CC[C@@]4(C)[C@]3(C)CC[C@H]2C1(C)C (stereo partly specified)
inactive: HCT-15 colon 99.8% | HT29 colon 94.6% | SNB-75 CNS 71.5% | SNB-19 CNS 96.5% | PC-3 prostate 87.4% | SK-MEL-5 melanoma 98.4% | UACC-62 melanoma 87.2% | LOX IMVI melanoma 95.1% | SK-MEL-28 melanoma 107%

COc1cc2nc(N3CCCC3)nc(NCCc3ccccc3)c2cc1OC
active: HCT-15 colon -55.1% | HT29 colon 5.28% | LOX IMVI melanoma -74.8%
inactive: SNB-75 CNS 93.5% | SNB-19 CNS 87.6% | PC-3 prostate 67% | SK-MEL-5 melanoma 90.3% | UACC-62 melanoma 94.7% | SK-MEL-28 melanoma 88.6%

O=C1CC(=NCC(=O)n2c(-c3ccccc3)nc3ccccc32)NN1
inactive: HCT-15 colon 99.1% | HT29 colon 108% | SNB-75 CNS 66.6% | SNB-19 CNS 97.7% | PC-3 prostate 99.2% | SK-MEL-5 melanoma 96.6% | UACC-62 melanoma 94.9% | LOX IMVI melanoma 89.9% | SK-MEL-28 melanoma 118%

COC(=O)[C@]12CCC(C)(C)C[C@H]1[C@H]1C(=O)C[C@@H]3[C@@]4(C)c5c([nH]c6ccccc6c5=O)C(C)(C)[C@@H]4CC[C@@]3(C)[C@]1(C)CC2
inactive: HCT-15 colon 46.5% | HT29 colon 45.4% | SNB-75 CNS 65% | SNB-19 CNS 75.3% | PC-3 prostate 36.6% | SK-MEL-5 melanoma 12.4% | UACC-62 melanoma 54.5% | LOX IMVI melanoma 58.3% | SK-MEL-28 melanoma 68%

CCCCN(CCCC)CCCn1c(-c2ccccc2)ccc1-c1ccccc1
inactive: HCT-15 colon 55.3% | HT29 colon 33.1% | SNB-75 CNS 83.4% | SNB-19 CNS 83.4% | PC-3 prostate 48% | UACC-62 melanoma 82.4% | LOX IMVI melanoma 68.7% | SK-MEL-28 melanoma 88.8%

COc1cccc(-c2nn(C(C)(C)C)cc2-c2ccnc(NCCCNS(=O)(=O)c3cccc4ccccc34)c2)c1
inactive: HCT-15 colon 108% | HT29 colon 103% | SNB-75 CNS 71.2% | SNB-19 CNS 100% | PC-3 prostate 106% | SK-MEL-5 melanoma 100% | UACC-62 melanoma 108% | LOX IMVI melanoma 99.8% | SK-MEL-28 melanoma 112%

CC1(C)CC[C@]2(C(=O)Nc3ccccn3)CC[C@]3(C)C(=CC[C@@H]4[C@@]5(C)C/C(=C/c6cccnc6)C(=O)C(C)(C)[C@@H]5CC[C@]43C)[C@H]2C1
active: SK-MEL-5 melanoma -14.8%
inactive: HCT-15 colon 18.9% | HT29 colon 25.1% | SNB-75 CNS 45.2% | SNB-19 CNS 63.8% | PC-3 prostate 19.9% | UACC-62 melanoma 34.1% | LOX IMVI melanoma 14.9% | SK-MEL-28 melanoma 48.2%

O=C(/C=C/c1cccc(Cl)c1)c1ccc(O)c(CN2CCN(c3cc4c(cc3F)c(=O)c(C(=O)O)cn4C3CC3)CC2)c1
inactive: HCT-15 colon 17.5% | SNB-75 CNS 28.7% | SNB-19 CNS 35.9% | PC-3 prostate 19.9% | SK-MEL-5 melanoma 24.5% | UACC-62 melanoma 34.9% | LOX IMVI melanoma 11.7% | SK-MEL-28 melanoma 58.8%
active: HT29 colon 4.36%

COc1cc(CNc2oc(-c3ccccc3)c(-c3ccccc3)c2C#N)cc(CN2CCN(C)CC2)c1O
active: HCT-15 colon -55.9% | HT29 colon 5.27% | LOX IMVI melanoma -74.6% | SK-MEL-28 melanoma -38.4%
inactive: SNB-75 CNS 52.4% | SNB-19 CNS 83.3% | PC-3 prostate 57.6% | SK-MEL-5 melanoma 49.8% | UACC-62 melanoma 91.1%

CC1=NN(c2nc(-c3ccc(Cl)cc3)c(C#N)c(N3CCOCC3)n2)C(=O)C1
inactive: HCT-15 colon 89.3% | HT29 colon 94.1% | SNB-75 CNS 56.5% | SNB-19 CNS 94.6% | PC-3 prostate 98.5% | SK-MEL-5 melanoma 94.3% | UACC-62 melanoma 13.8% | LOX IMVI melanoma 75.5% | SK-MEL-28 melanoma 33.1%

CC(=O)O[C@H]1CC[C@]2(C)[C@H]3CC=C4[C@@H]5CC(C)(C)CC[C@]5(C(=O)NCCNCCN)CC[C@@]4(C)[C@]3(C)CC[C@H]2C1(C)C
inactive: SNB-75 CNS 88% | SK-MEL-5 melanoma 71.4%
active: HCT-15 colon -89.3% | HT29 colon -92.8% | SNB-19 CNS 2.09% | PC-3 prostate -44.3% | UACC-62 melanoma -21.2% | LOX IMVI melanoma -100% | SK-MEL-28 melanoma -85.6%

O=S(=O)(Nc1ccc(OC(F)F)cc1)c1ccc(-c2cnc(C3CC3)o2)cc1
inactive: HCT-15 colon 38.4% | HT29 colon 55.6% | SNB-75 CNS 42.7% | SNB-19 CNS 75.8% | PC-3 prostate 67.6% | SK-MEL-5 melanoma 57.7% | UACC-62 melanoma 44% | LOX IMVI melanoma 72% | SK-MEL-28 melanoma 85.3%

COc1ccc(-c2nc3ccc(-c4nc5ccc(N6CCN(c7ccncc7)CC6)cc5[nH]4)cc3[nH]2)cc1OC
inactive: HCT-15 colon 88.7% | HT29 colon 22.6% | SNB-75 CNS 52.8% | SNB-19 CNS 40.9% | PC-3 prostate 54.8% | SK-MEL-5 melanoma 14.1% | UACC-62 melanoma 17.5% | LOX IMVI melanoma 16.9% | SK-MEL-28 melanoma 19.1%

O=S(=O)(Nc1ccc(Cl)c(F)c1)c1ccc(-c2cnc(C3CC3)o2)cc1
inactive: HCT-15 colon 21.1% | SNB-19 CNS 44.9% | PC-3 prostate 29.9% | SK-MEL-5 melanoma 17.4% | UACC-62 melanoma 24.8% | LOX IMVI melanoma 40.3% | SK-MEL-28 melanoma 58.5%
active: HT29 colon -6.67% | SNB-75 CNS -7.32%

N#CCCN=Nc1c(O)[nH]c2ccc(F)cc12
inactive: HCT-15 colon 101% | HT29 colon 110% | SNB-75 CNS 62.7% | SNB-19 CNS 101% | PC-3 prostate 95.2% | SK-MEL-5 melanoma 99.5% | UACC-62 melanoma 102% | LOX IMVI melanoma 94.5% | SK-MEL-28 melanoma 107%

COc1cccc(Nc2nc(SC)nc(-c3cccc([N+](=O)[O-])c3)c2C#N)c1
inactive: HCT-15 colon 79.2% | HT29 colon 78% | SNB-75 CNS 34% | SNB-19 CNS 67.2% | PC-3 prostate 71.2% | SK-MEL-5 melanoma 87.2% | UACC-62 melanoma 78.5% | LOX IMVI melanoma 64.9% | SK-MEL-28 melanoma 76.3%

c1ccc(-c2cc3n4c(-c5ccccc5)nn(-c5ccccc5)c4cnc-3n2)cc1
active: SNB-75 CNS -8.19%
inactive: HCT-15 colon 86.2% | HT29 colon 44.3% | SNB-19 CNS 75.9% | SK-MEL-5 melanoma 70.5% | UACC-62 melanoma 45.7% | LOX IMVI melanoma 57.1% | SK-MEL-28 melanoma 63.3%

O=C1c2cc3c(cc2-c2c1c1cc(F)c(F)cc1c(=O)n2CCCn1ccnc1)OCO3
active: HCT-15 colon 4.66% | HT29 colon 3.52% | SK-MEL-5 melanoma -74.9% | UACC-62 melanoma -61.4% | LOX IMVI melanoma -20.4%
inactive: SNB-75 CNS 24.4% | SNB-19 CNS 15.7% | SK-MEL-28 melanoma 34.8%

O=[N+]([O-])c1ccc(Nc2nc(NCCN3CCOCC3)ncc2[N+](=O)[O-])cc1
inactive: HCT-15 colon 84.9% | HT29 colon 91.8% | SNB-75 CNS 76.4% | SNB-19 CNS 83.9% | SK-MEL-5 melanoma 96% | UACC-62 melanoma 84.2% | LOX IMVI melanoma 96.8% | SK-MEL-28 melanoma 98%
